Screens as filed in PubChem.
The entries come from a sample that favours hits as a whole.
PL biosyn Enam = phospholipid synthesis inhibitors, CHO cells, primary screen, ZR-82 cells, Enamine library, screen 3; ZR-82 CHO cells, pyrene fatty acid UV survival, CellTiter Blue; peroxisome-deficient CHO-K1 mutant line; plus DGAT-1, DGAT-2 and ACAT inhibitors; calls only at 10 µM; actives 0.4% (n = 20,000); AID 1347385, 2020;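 active means cell survival signal 2 SD away from solvent-only control wells, confirmed on one or two retests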;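 further: 3 h compound exposure then viability read about one day after UV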
Numbers without * were called inactive.

For CC(C)[C@H](NC(=O)c1ccco1)C(=O)O the results were PL biosyn Enam inactive.
`CN(C)c1ccc(N=Cc2cc([N+](=O)[O-])ccc2OC(F)F)cc1` gave PL biosyn Enam inactive.
`C(=C(c1nc2ccccc2s1)c1nc2ccccc2s1)c1cccs1` gave PL biosyn Enam inactive.
`COc1ccc(C2=CC(c3ccc(Cl)cc3)n3ncnc3N2)cc1` (centres undefined) gave PL biosyn Enam inactive.
For O=C1Nc2ccc(Br)cc2C1(O)C(F)(F)F (centres undefined) the results were PL biosyn Enam inactive.
For Brc1ccccc1C=C(c1nc2ccccc2s1)c1nc2ccccc2s1 the results were PL biosyn Enam inactive.
Screening O=S(=O)(/C(=C/c1ccc2c(c1)OCCO2)c1nc2ccccc2[nH]1)c1ccccc1 returned PL biosyn Enam inactive.
Screening Cc1cc(C)c2[nH]c(O)c(N=Nc3ccccn3)c2c1 returned PL biosyn Enam active.
For O=[N+]([O-])c1ccc(N/N=C/c2cc3c(cc2[N+](=O)[O-])OCO3)c(S(=O)(=O)Nc2ccc(Cl)cc2)c1 the results were PL biosyn Enam inactive.
CC(Sc1nc2sc3c(c2c(=O)n1CC1CCCO1)CCC3)C(=O)NCC1CCCO1 (centres undefined) was read as PL biosyn Enam inactive.
`C=CCn1sc(N)c(C(=O)OCC)c1=S` gave PL biosyn Enam active.
S=C(N/N=C1\CC2CC=CC12)NC1CCCCC1 (centres undefined) was read as PL biosyn Enam inactive.
Cc1c2c(n(Cc3ccco3)c1C)N=CN1CCS(=O)(=O)N=C21 was read as PL biosyn Enam inactive.
Screening CC1C/C(=N\NC(=O)C(N)=O)CC(C)(C)C1 (centres undefined) returned PL biosyn Enam inactive.
For CCCCC(CC)CN1C(=O)/C(=C/c2c(NCCCn3ccnc3)nc3c(C)cccn3c2=O)SC1=S (centres undefined) the results were PL biosyn Enam inactive.
CCOC(=O)c1c(N)sc(C(N)=O)c1C was read as PL biosyn Enam inactive.
Screening O=C1Nc2ccc([N+](=O)[O-])cc2C12NNc1ccccc1O2 (centres undefined) returned PL biosyn Enam active.
`Cc1sc2nc(CSC(C)C(=O)NC(C)C34CC5CC(CC(C5)C3)C4)[nH]c(=O)c2c1C` (centres undefined) gave PL biosyn Enam inactive.
For O=C1CC2(CCCC2)C(=O)N1CN1CCN(S(=O)(=O)c2ccc(F)cc2)CC1 the results were PL biosyn Enam inactive.
For O=C(/C=C/C(=O)OCC(=O)C12CC3CC(CC(C3)C1)C2)OCC(=O)C12CC3CC(CC(C3)C1)C2 the results were PL biosyn Enam inactive.
Screening N=C(N)N=Nc1c(O)[nH]c2ccccc12 returned PL biosyn Enam inactive.
`Clc1ccc(CN2CCN(/N=C/c3ccc(Cl)cc3Cl)CC2)cc1` gave PL biosyn Enam inactive.
For CC(C)N=c1scc(-c2ccc(Cl)c(Cl)c2)n1/N=C/c1ccc2c(c1)OCCO2 the results were PL biosyn Enam inactive.
Screening O=[N+]([O-])c1ccc2c(c1)[nH]c(=S)n2-c1ccc(F)cc1 returned PL biosyn Enam inactive.
Screening Cc1cc(/C=C/C(=O)O)c(C)n1C1CCCCC1 returned PL biosyn Enam inactive.
For O=C(/C=C/NCCN/C=C/C(=O)C(F)(F)F)C(F)(F)F the results were PL biosyn Enam inactive.
Screening O=C1NC2(Oc3ccccc31)C(=O)Nc1ccccc12 (centres undefined) returned PL biosyn Enam inactive.
Cn1cccc1C=C(c1nc2ccccc2s1)c1nc2ccccc2s1 was read as PL biosyn Enam active.
Screening Cc1ccc(C)c(N=Nc2c(C)[nH]c3ccccc23)c1 returned PL biosyn Enam active.
`CCOC(=O)c1[nH]c(C)c(C(=O)OCc2nccn2C(F)F)c1C` gave PL biosyn Enam inactive.
Screening O=C1C=C(Nc2ccc3c(c2)OCO3)CC2(CCCCC2)C1 returned PL biosyn Enam inactive.
CCOC(=O)c1c(C)[nH]c(N=Nc2ccc3c(c2)OCO3)c1C was read as PL biosyn Enam active.
`O=C1Nc2ccccc2/C1=N\N=C\C1=C(N2CCOCC2)C(=C\c2ccccc2)/CC1` gave PL biosyn Enam active.
Screening S=C(NNc1ccnc2cc(Cl)ccc12)Nc1ccccc1Cl returned PL biosyn Enam active.
For O=[N+]([O-])c1ccc(N2CCN(CCO)CC2)cc1SCCO the results were PL biosyn Enam inactive.
COc1ccccc1N=Nc1c(O)ccc2ccccc12 was read as PL biosyn Enam inactive.
For O=C1NC2(Oc3ccc(Br)cc3C3CC(c4ccccc4)=NN32)/C(=C/c2ccccc2)S1 (centres undefined) the results were PL biosyn Enam active.
Screening O=C1OC(c2ccc(Cl)cc2)=N/C1=C\c1ccc(F)c(F)c1 returned PL biosyn Enam inactive.
Screening NC(=S)NC1CCCCC1 returned PL biosyn Enam inactive.
O=C1CSC(=S)N1CCS(=O)(=O)O was read as PL biosyn Enam inactive.
For CCN(CC)S(=O)(=O)c1ccc(N=Nc2c(O)[nH]c3c(C)cc(C)cc23)nc1 the results were PL biosyn Enam inactive.
Screening O=C1Nc2ccc(Br)cc2C1=C(c1nc2ccccc2s1)c1nc2ccccc2s1 returned PL biosyn Enam active.
For Cc1nc(Cc2nnc(SCc3cc(=O)n4c(C)csc4n3)o2)cs1 the results were PL biosyn Enam inactive.
Screening C(=N\n1c(-c2ccco2)csc1=NCCc1ccccc1)/c1ccco1 returned PL biosyn Enam inactive.
For Fc1ccc(NC(=S)NNc2ccnc3cc(Cl)ccc23)cc1 the results were PL biosyn Enam inactive.
Screening O=[N+]([O-])c1ccc2[nH]c(O)c(N=Nc3ccc(Cl)c(Cl)c3)c2c1 returned PL biosyn Enam inactive.
Screening CN(C)c1ccc(N=Nc2nn[nH]n2)cc1 returned PL biosyn Enam inactive.
Screening CNS(=O)(=O)c1ccc(/C(C)=N/Nc2cc(C)c3cc(C)cc(C)c3n2)cc1 returned PL biosyn Enam active.
`O=[N+]([O-])c1ccc(N2CCNCC2)cc1NC1C2CC3CC(C2)CC1C3` (centres undefined) gave PL biosyn Enam active.
`O=C(CC1CCCCC1)NNC(=O)C1CC1` gave PL biosyn Enam inactive.
Screening Brc1cc2c(cc1COc1ccc(-c3nnco3)cc1)OCCO2 returned PL biosyn Enam inactive.
Screening Cc1nn(CC(=O)NC(=O)NC(C)(C)C)c(C)c1[N+](=O)[O-] returned PL biosyn Enam inactive.
`OCCCNc1ncnc2sccc12` gave PL biosyn Enam inactive.
`CCN(CC)P(=O)(C1=C(N2CCOCC2)C(P(=S)(c2ccccc2)c2ccccc2)CCC1)N(CC)CC` (centres undefined) gave PL biosyn Enam inactive.
Cc1cc(-n2c(C)cc(C(=O)Cn3cnc4sc(C)c(C)c4c3=O)c2C)no1 was read as PL biosyn Enam inactive.
For FC(F)Sc1ccc(NC(=S)NC2CCC(NC(=S)Nc3ccc(SC(F)F)cc3)CC2)cc1 (centres undefined) the results were PL biosyn Enam inactive.
`O=C(Cc1cccs1)OCc1cc(=O)n2ccsc2n1` gave PL biosyn Enam inactive.
`ClC1(Cl)CC1CNc1ncnc2sccc12` (centres undefined) gave PL biosyn Enam active.
